# In PubChem BioAssay (NCI):
# About 79,000 compounds went through this panel and 15% of them were active in at least one assay; those are over-represented in the sample as a whole. The source made the active and inactive calls. Cut-off read from the data, not from the text of the source: active = growth inhibition above about 70%; inactive = the rest.
# Test: NCI Yeast Anticancer Drug Screen. Data for the cln2 rad14 strain (AID 165);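 note: 0% = growth equal to vehicle treated cultures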
# Details: S. cerevisiae cln2 rad14 strain, at 50.0 µM (retest, dose inferred, filed as 5.0), hits give high values
# Outline: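 Readout is yeast growth inhibition versus vehicle-treated controls, using a strain with cln2 and rad14 alterations exposed to compound.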
row,Structure (SMILES),growth inhibition
1,O=[N+]([O-])c1cc(F)c(Sc2cc(Br)c([N+](=O)[O-])cc2F)cc1Br,-21% (inactive)
2,C=CS(=O)(=O)c1ccc(C)cc1,31% (inactive)
3,NC(CSSCC(N)C(=O)Nc1ccc2ccccc2c1)C(=O)Nc1ccc2ccccc2c1 (stereo not given),99% (active)
4,COc1ccc(C2=CCC3C4CC=C5CC(O)CCC5(C)C4CCC23C)s1 (stereo not given),18% (inactive)
5,O=C(O)COc1ccccc1C(=O)O,2% (inactive)
6,O=[N+]([O-])c1ccc(NNS(=O)(=O)c2ccccc2)c([N+](=O)[O-])c1,-17% (inactive)
7,CCOc1nc(N)nc(C)c1N=Nc1ccc(Cl)cc1,35% (inactive)
8,Nc1ccc2c(c1)CCc1ccccc1-2,8% (inactive)
9,O=c1c2cc3c(cc2c2cccc4c2n1CCC4)OCO3,6% (inactive)
10,O=C(COc1ccc(Br)cc1Br)N1N=C(c2ccc([N+](=O)[O-])o2)CC1(O)c1ccccc1 (stereo not given),0% (inactive)
11,Nc1cc(Br)cc2c1[nH]c1ccc(Br)cc12,97% (active)
12,Clc1ccccc1CCc1cc(-c2ccccc2)n[nH]1,97% (active)
13,O=C(CSc1nnc(-c2ccc(N=Cc3ccc(Cl)cc3)cc2)o1)Nc1ccccc1Cl,28% (inactive)
14,COC(=O)CCCCC(=O)N(C(C)C)C(C)C,11% (inactive)
15,CCc1ccccc1NC(=O)C(=O)CC(=O)c1ccc(Cl)s1,6% (inactive)
16,CCNC(=S)N/N=C/c1ccccn1,95% (active)
17,[N-]=[N+]=Nc1c(C=O)c(=O)n(-c2ccccc2)c2ccccc12,29% (inactive)
18,COc1cc2c(c(O)c1C)C(=O)C(Cl)=CC2=O,98% (active)
19,O=c1[nH]c(=O)c2cc([N+](=O)[O-])cc([N+](=O)[O-])c2[nH]1,63% (inactive)
20,CCOC(=O)NC(=S)Nc1ccsc1,-13% (inactive)

row,Structure (SMILES),growth inhibition
1,O=C(/C(O)=C(\O)C(=O)N(C1CCCCC1)C1CCCCC1)N(C1CCCCC1)C1CCCCC1,66% (inactive)
2,Nc1nccc2c1ncn2C1C=C(CO)C(O)C1O (stereo not given),26% (inactive)
3,NC(=Nc1ccccc1)c1ccc2c(c1)c1c(n2Cc2ccccc2)CCCC1,94% (active)
4,CC/C(=C(/CC)c1ccc(O)cc1)c1ccc([O-])cc1.CC/C(=C(/CC)c1ccc(O)cc1)c1ccc([O-])cc1.O=C([CH-]C(=O)c1ccccc1)c1ccccc1.O=C([CH-]C(=O)c1ccccc1)c1ccccc1.[Ti+4],96% (active)
5,CC(=O)c1c(O)c2ccc(Cl)cc2[nH]c1=O,59% (inactive)
6,CCOC(=O)c1cnccc1CC1(C#N)c2ccccc2C=CN1C(=O)c1ccccc1 (stereo not given),68% (inactive)
7,O=c1cc(-c2ccccc2)oc(-c2ccccc2)c1,-82% (inactive)
8,CCCCCC/C=C\C=O,12% (inactive)
9,O=C1NC(=O)C(c2ccccc2)(c2ccccc2)C2CC3c4[nH]c5ccccc5c4CCN3CC12 (stereo not given),66% (inactive)
10,Nc1ccc(-c2ccc(N)cc2S(=O)(=O)O)c(S(=O)(=O)O)c1,-5% (inactive)
11,Oc1ccc2ccccc2c1/C=N\Sc1ccccc1,99% (active)
12,CCCC(C)c1ccc(O)cc1 (stereo not given),-3% (inactive)
13,CCOC(=O)/C(=C\c1ccc(Cl)cc1)C(C)=O,98% (active)
14,O=C(O)C(SC1=NNC2(C(=O)N1)c1ccccc1-c1ccccc12)SC1=NNC2(C(=O)N1)c1ccccc1-c1ccccc12,66% (inactive)
15,Cc1sc(Cc2ccccc2)nc1-c1ccc(N=Cc2ccc(N(CCOS(C)(=O)=O)CCOS(C)(=O)=O)cc2)cc1,95% (active)
16,CCCCc1ccc(Nc2nc(N)c3[nH]cnc3n2)cc1,34% (inactive)
17,O=C(c1c(F)c(F)c(F)c(F)c1F)n1c(=S)n(C(=O)c2c(F)c(F)c(F)c(F)c2F)c2ccccc21,53% (inactive)
18,Cc1ccnc2sc3ccccc3c(=O)c12,76% (active)
19,O=[N+]([O-])c1ccc2c(c1)CCc1ccccc1-2,33% (inactive)
20,NNc1ccc(Br)cc1,98% (active)

# Same assay, conditions: S. cerevisiae cln2 rad14 strain, at 50.0 µM, hits give high values
row,Structure (SMILES),growth inhibition
1,O=[N+]([O-])c1cc(F)c(Sc2cc(Br)c([N+](=O)[O-])cc2F)cc1Br,43.5% (inactive)
2,C=CS(=O)(=O)c1ccc(C)cc1,37.2% (inactive)
3,NC(CSSCC(N)C(=O)Nc1ccc2ccccc2c1)C(=O)Nc1ccc2ccccc2c1 (stereo not given),90.3% (active)
4,COc1ccc(C2=CCC3C4CC=C5CC(O)CCC5(C)C4CCC23C)s1 (stereo not given),53.5% (inactive)
5,O=C(O)COc1ccccc1C(=O)O,23.8% (inactive)
6,O=[N+]([O-])c1ccc(NNS(=O)(=O)c2ccccc2)c([N+](=O)[O-])c1,-18.2% (inactive)
7,CCOc1nc(N)nc(C)c1N=Nc1ccc(Cl)cc1,74.8% (active)
8,Nc1ccc2c(c1)CCc1ccccc1-2,50.4% (inactive)
9,O=c1c2cc3c(cc2c2cccc4c2n1CCC4)OCO3,42.4% (inactive)
10,O=C(COc1ccc(Br)cc1Br)N1N=C(c2ccc([N+](=O)[O-])o2)CC1(O)c1ccccc1 (stereo not given),76.2% (active)
11,Nc1cc(Br)cc2c1[nH]c1ccc(Br)cc12,97.8% (active)
12,Clc1ccccc1CCc1cc(-c2ccccc2)n[nH]1,88.9% (active)
13,O=C(CSc1nnc(-c2ccc(N=Cc3ccc(Cl)cc3)cc2)o1)Nc1ccccc1Cl,-54.5% (inactive)
14,COC(=O)CCCCC(=O)N(C(C)C)C(C)C,76.3% (active)
15,CCc1ccccc1NC(=O)C(=O)CC(=O)c1ccc(Cl)s1,26.2% (inactive)
16,CCNC(=S)N/N=C/c1ccccn1,81.2% (active)
17,[N-]=[N+]=Nc1c(C=O)c(=O)n(-c2ccccc2)c2ccccc12,63.5% (inactive)
18,COc1cc2c(c(O)c1C)C(=O)C(Cl)=CC2=O,98.9% (active)
19,O=c1[nH]c(=O)c2cc([N+](=O)[O-])cc([N+](=O)[O-])c2[nH]1,25.7% (inactive)
20,CCOC(=O)NC(=S)Nc1ccsc1,56.8% (inactive)

row,Structure (SMILES),growth inhibition
1,O=C(/C(O)=C(\O)C(=O)N(C1CCCCC1)C1CCCCC1)N(C1CCCCC1)C1CCCCC1,79.7% (active)
2,Nc1nccc2c1ncn2C1C=C(CO)C(O)C1O (stereo not given),57.5% (inactive)
3,NC(=Nc1ccccc1)c1ccc2c(c1)c1c(n2Cc2ccccc2)CCCC1,94.9% (active)
4,CC/C(=C(/CC)c1ccc(O)cc1)c1ccc([O-])cc1.CC/C(=C(/CC)c1ccc(O)cc1)c1ccc([O-])cc1.O=C([CH-]C(=O)c1ccccc1)c1ccccc1.O=C([CH-]C(=O)c1ccccc1)c1ccccc1.[Ti+4],91.5% (active)
5,CC(=O)c1c(O)c2ccc(Cl)cc2[nH]c1=O,31.5% (inactive)
6,CCOC(=O)c1cnccc1CC1(C#N)c2ccccc2C=CN1C(=O)c1ccccc1 (stereo not given),52.2% (inactive)
7,O=c1cc(-c2ccccc2)oc(-c2ccccc2)c1,-20.1% (inactive)
8,CCCCCC/C=C\C=O,52% (inactive)
9,O=C1NC(=O)C(c2ccccc2)(c2ccccc2)C2CC3c4[nH]c5ccccc5c4CCN3CC12 (stereo not given),46.6% (inactive)
10,Nc1ccc(-c2ccc(N)cc2S(=O)(=O)O)c(S(=O)(=O)O)c1,23.4% (inactive)
11,Oc1ccc2ccccc2c1/C=N\Sc1ccccc1,41% (inactive)
12,CCCC(C)c1ccc(O)cc1 (stereo not given),-26.3% (inactive)
13,CCOC(=O)/C(=C\c1ccc(Cl)cc1)C(C)=O,92% (active)
14,O=C(O)C(SC1=NNC2(C(=O)N1)c1ccccc1-c1ccccc12)SC1=NNC2(C(=O)N1)c1ccccc1-c1ccccc12,95.8% (active)
15,Cc1sc(Cc2ccccc2)nc1-c1ccc(N=Cc2ccc(N(CCOS(C)(=O)=O)CCOS(C)(=O)=O)cc2)cc1,93.8% (active)
16,CCCCc1ccc(Nc2nc(N)c3[nH]cnc3n2)cc1,16.7% (inactive)
17,O=C(c1c(F)c(F)c(F)c(F)c1F)n1c(=S)n(C(=O)c2c(F)c(F)c(F)c(F)c2F)c2ccccc21,8.45% (inactive)
18,Cc1ccnc2sc3ccccc3c(=O)c12,68.5% (inactive)
19,O=[N+]([O-])c1ccc2c(c1)CCc1ccccc1-2,9.4% (inactive)
20,NNc1ccc(Br)cc1,90.5% (active)
